Our source for the growth inhibition values is PubChem BioAssay (NCI).

The panel holds about 79,000 compounds, 15% with a hit somewhere; the sample as a whole holds those more often. Values without a mark were called inactive. Active and inactive are the calls of the source. No stated cut-off is given here; in the data, active means growth inhibition above about 70%; inactive means the rest.

The assay is described as follows: NCI Yeast Anticancer Drug Screen. Data for the wt1 strain (AID 149).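 Further: 0% = growth of vehicle-treated wt1 cultures.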 The following applies: S. cerevisiae wt1 strain (SPY 50644) growth inhibition, stronger effect = higher value. As for the experimental part:
Growth inhibition of yeast strains with defined genetic alterations is measured as a screen for potential anti-cancer activity. Selected strains with alterations in DNA damage repair or cell cycle control were exposed to compounds and growth inhibition was measured relative to vehicle treated controls. The strain used in this assay is wt1

`Cc1cccc2c1nc1ccc(Cl)cc1[n+]2C`: the growth inhibition reads like this: (at 1.2 µM) -1%; (at 3.7 µM) 4%; (at 11.0 µM) 41%; (at 33.0 µM) 97% (active); (at 100.0 µM) 96% (active).

Turning to `COC(=O)CCC(NC(=S)N/N=C(\C)c1ccccn1)C(=O)OC` (stereo not given), the growth inhibition runs as follows: (at 1.2 µM) -10%; (at 3.7 µM) -22%; (at 11.0 µM) 2%; (at 33.0 µM) 47%; (at 100.0 µM) 85% (active).

For the molecule `C[Si](C)(C)/C=C/CCNC(C#N)c1ccccc1` (stereo not given), the growth inhibition is, setting by setting: (at 1.2 µM) 3%; (at 3.7 µM) -2%; (at 11.0 µM) 41%; (at 33.0 µM) 35%; (at 100.0 µM) 95% (active).

As for `CCCCCCC(O)CNCc1ccnc2ccc(OC)cc12` (stereo not given), the growth inhibition (at 1.2 µM) was 2%; the growth inhibition (at 3.7 µM) was 9%; the growth inhibition (at 11.0 µM) is 4%; the growth inhibition (at 33.0 µM) was 8%; the growth inhibition (at 100.0 µM) was 18%.

On to `CCN(CC)CCNc1ccc2ncn3c4cc(OC)c(OC)c(=O)c4c(O)c1c23`, for which the growth inhibition is -82% (at 1.2 µM); 1% (at 3.7 µM); 2% (at 11.0 µM); 4% (at 33.0 µM); 6% (at 100.0 µM).

Take `CNC(=O)OCc1c(COC(=O)NC)c2n(c1C)-c1ccc(OC)cc1CCC2`: the growth inhibition (at 1.2 µM) was -45%; the growth inhibition (at 3.7 µM) is -53%; the growth inhibition (at 11.0 µM) was -57%; the growth inhibition (at 33.0 µM) was 96% (active); the growth inhibition (at 100.0 µM) is 100% (active).

With `CC(=O)Nc1ccc2c(c1)-c1ccccc1C2=O`, the growth inhibition (at 1.2 µM) was -2%; the growth inhibition (at 3.7 µM) is -1%; the growth inhibition (at 11.0 µM) is -48%; the growth inhibition (at 33.0 µM) is 6%; the growth inhibition (at 100.0 µM) is 45%.

For the molecule `Cc1cccc(C(C)(C)C)c1NC(=O)C(C#N)C1=C(Cl)C(=O)c2ccccc2C1=O` (stereo not given), the growth inhibition reads like this: (at 1.2 µM) -10%; (at 3.7 µM) 10%; (at 11.0 µM) 21%; (at 33.0 µM) 98% (active); (at 100.0 µM) 98% (active).
